Screening data: PubChem BioAssay, National Center for Advancing Translational Sciences (NCATS)
Most compounds without a hit are left out; they make up all but 2.2% or so of the library.
Mito fusion act: qHTS Assay for Small Molecule Inhibitors of Mitochondrial Division or Activators of Mitochondrial Fusion; S. cerevisiae fusion-defective mutant growth rescue, CellTiterGlo 48 h; Potency, µM (highest dose often 46.1 µM), inactives show top-dose growth rescue (activation), actives largely listed as activators; 0.23% of 320,000 active; note: % of control where 0% means no effect; nearly all actives have a fitted effect of over 45% in size
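Compounds are tested for their ability to restore growth of mitochondrial fusion-defective yeast strains at non-permissive 37C in YPEG medium over 48 hours. Viability is quantified by luciferase luminescence.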
Abeta yeast res: qHTS for compounds that reverse cellular toxicity of Amyloid beta (A-beta) peptide in yeast: Primary Screen; yeast expressing A-beta42, growth rescue, OD600, 48 h; response scale: 0% DMSO, 100% iron-clioquinol control; Potency, µM (highest dose often 46.1 µM), usual class: activators; 0.063% of 410,000 active; AID 1347071, 2019; note: nearly all actives have a fitted effect of over 55% in size
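Yeast A-beta toxicity model in growth medium with pinned compounds, 48 h at 30 C; growth read as absorbance at 600 nm. Normalized to FeCl3/clioquinol equimolar mix (positive) and DMSO (negative).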
aSyn rescue: qHTS of alpha-syn Inhibitors | Yeast expressing alpha-synuclein, growth rescue, BacTiter-Glo, 24 h | 0.14% of 370,000 active | AID 652106, 2013 | Potency, µM (doses to about 46.1 µM), for the others: top-dose growth rescue (activation), actives largely listed as activators; note: % of control where 0% means no effect; nearly all actives have a fitted effect of over 65% in size
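Galactose-induced alpha-syn yeast (OD600=0.02, raffinose-pregrown) + pinned cpd, 24 hr, 30 deg C; growth by BacTiter-Glo luminescence. Growth restoration scores as activation.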
TDP-43 yeast inh: qHTS of TDP-43 Inhibitors. 1.8% of 410,000 active. Potency, µM (highest dose often 46.1 µM), for the others: at the highest dose growth rescue (activation), hits mostly activators. TDP-43 expressing yeast growth rescue, BacTiter-Glo, 24 h; note: % of control where 0% means no effect; nearly all actives have a fitted effect of over 50% in size
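Yeast expressing TDP-43 (pregrown in raffinose, seeded at OD600=0.02 in galactose medium) exposed to compounds 24 hr at 30 deg C. Growth read by BacTiter-Glo luminescence; rescue of toxicity appears as increased signal.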
FUS suppressor: qHTS for Suppressors of FUS Proteinopathy: Primary screen using FUS-linked yeast assay; 0.24% of 390,000 active; S. cerevisiae FUS-expressing, growth rescue, OD600, 24 h; Potency, µM (doses to about 76.6 µM), hits mostly activators;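 note: plate controls were DMSO vehicle for no effect and reference control for full effect; nearly all actives have a fitted effect of over 55% in size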
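Yeast FUS proteinopathy model; galactose-induced FUS (2%), starting OD 0.005. Cpds in dilution series, 24hr, 30C, 99% humidity. Abs 600 nm growth. Pos ctrl CP55940 (top 92uM final); neg ctrl DMSO.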
* hit, by the source's call; i = inactive; ? = inconclusive; . = no result given; ! = a repeat was not active; [ ] = dose if it differs, or a comment. Calls come from the whole dose curve; as a rule, active = well fitted curve in the direction sought with a large enough effect; inconclusive = small, poorly fitted or top-dose-only effect, or another doubt; inactive = no such curve, though single readings can be large; an effect the other way counts as inactive or inconclusive. Potency is the fitted concentration of half-maximal effect.

SMILES | Mito fusion act | Abeta yeast res | aSyn rescue | TDP-43 yeast inh | FUS suppressor
COc1ccc(S(=O)(=O)N2CCC(C(N)=O)CC2)c2ccccc12 | 4.9% | i[9.22 µM] | -12.8% | 1.2% | i
S=C(NCCc1ccccc1)NCc1cccc(Cl)c1 | -5.3% | 15.8µM* | 4.0% | 22.6% | i
Cc1ccc(C)c(N(C)C(=O)CCNC(=O)Cn2cnc3ccccc3c2=O)c1 | . | i | . | 20.3% | i
CCOC(=O)c1cc(-c2ccccc2)n(CC(=O)NCc2ccccc2OC)c1C | . | i | . | 19.7% | i
O=C(Nc1nc(-c2ccccc2)cs1)C1COc2ccccc2O1 (stereo unspecified) | 2.7% | i | -12.2% | 11.2µM* | i
Fc1cccc(NCc2cccn2-c2nnc(N3CCOCC3)s2)c1 | . | i | 22.4µM* | 19.4% | i
Clc1ccc(CNc2ncnc3onc(-c4ccc(Cl)cc4)c23)cc1 | . | i | . | 12.6µM* | ?
COc1cccc(N2CCN(C(=O)c3cc4c(OC)c(OC)c(OC)cc4[nH]3)CC2)c1 | -7.5% | i | -8.8% | 19.9% | i
Cc1nn(S(=O)(=O)c2ccc(C(C)C)cc2)c(C)c1S(=O)(=O)N1CCCCCC1 | . | i | . | 13.8% | i
COC(=O)[C@@]12CCCN1[C@H](c1ccc(-c3ccc(Cl)c(Cl)c3)c(OC)c1)[C@H]1C(=O)N(C)C(=O)[C@H]12 | . | i | -6.9% | ? | 35.5µM*
COc1cn(CC(=O)Nc2ccc(F)cc2)c(CN2CCCCC2)cc1=O | . | i | . | 24.8% | i
Cc1ccc(Cl)cc1N1CCN(S(=O)(=O)c2c(C)noc2C)CC1 | 17.8µM* | i | -5.3% | 11.7% | i
COCCCNC(=O)C1CCN(c2nc3ccc(C)cc3[nH]2)CC1 | . | i | . | 10.8% | i
Cc1ccnc(Nc2nc(-c3ccc(F)cc3)cs2)c1 | -2.3% | i | -32.2% | 7.94µM* | i
CCOC(=O)CSc1nc(N)c(C(=O)Nc2ccc(N(C)C)cc2)s1 | -1.6% | i | -12.5% | -11.4% | 31.6µM*
CSc1cccc(NC(=O)CC(c2ccc(F)cc2)N2Cc3ccccc3C2=O)c1 (stereo unspecified) | . | i | . | -13.7% | i
CC(=O)c1cc(-c2cccc(C(C)C)c2)c(=O)n2c1CCC2 | . | . | . | . | i
COC(=O)c1ccc2nc(-c3ccc(OC)c(OC)c3)c(Cc3cccc(F)c3)n2c1 | . | i | 23.9% | 35.5µM* | i
Cc1nc(C(=O)Nc2cc(Cl)ccc2Cl)nn1-c1cc(OC(C)C)c(Cl)cc1Cl | 8.3% | i | 5.0% | 10.3% | i
O=c1c2cc3cc(Cl)ccc3nc2ncn1Cc1ccc(Oc2ccccc2)cc1 | . | . | . | . | i
Cc1ccc(Nc2nc(Cl)c(C=O)s2)cc1Cl | -10.1% | i | -2.1% | 3.0% | i
Cc1nc(Nc2ccccc2)sc1C(=O)Nc1ccccc1 | 1.3% | i | -0.8% | 10µM* | i
COc1ccc(-c2noc(-c3ccc(NCCc4ccccc4)c([N+](=O)[O-])c3)n2)cc1OC | . | i | . | 11.9% | i
COc1ccccc1NC(=O)c1nc(S(=O)(=O)Cc2ccccc2)ncc1Cl | -15.4% | i | 3.7% | -9.4% | i
O=C(COCc1cc(-c2ccc3c(c2)OCO3)on1)N1CCN(c2cccc(C(F)(F)F)c2)CC1 | 14.9% | i | 18.6% | 35.5µM*! | i
SMILES | Mito fusion act | Abeta yeast res | aSyn rescue | TDP-43 yeast inh | FUS suppressor
C=C(C)CSc1nnc(-c2cc(-c3ccccc3)n[nH]2)n1N | . | . | . | . | i
Fc1ccccc1NC(=S)NCCc1cccc(Cl)c1 | -1.9% | 22.4µM* | -0.6% | ? | i
CCCOc1ccccc1N/C(=N/c1nc(C)cc(C)n1)NC(=O)COc1ccc(OC)cc1 | 8.9% | i | -25.6% | 2.24µM* | ?
CCc1ccc(NC(=O)c2nc(S(=O)(=O)Cc3ccccc3)ncc2Cl)cc1 | -54.6% | . | . | . | .
CCN(CC)CCNC(=O)c1ccc2c(c1)NC(=O)C(CS(=O)(=O)Cc1ccc(F)cc1Cl)N2 (stereo unspecified) | -9.5% | i | . | 3.2% | ?
Clc1cccc(Cc2c(-c3ccccc3)nc3ccc(Cl)cn23)c1 | . | i | 2.0% | 31.6µM* | i
COc1cc(Cl)c(C)cc1NC(=O)CCCN1C(=O)C(c2ccccc2)Oc2cccnc21 (stereo unspecified) | . | i | . | -4.0% | i
CCOc1ccc(/C=N/NC(=S)NC2CC3C=CC2C3)cc1 (stereo unspecified) | -9.8% | 7.94µM* | -10.1% | 16.2% | i
S=C(NCc1ccccc1)Nc1ccc2ccccc2c1 | -9.3% | ? | 1.9% | ? | i
Cc1cccc(Oc2ccc(S(=O)(=O)N3CCCCC3)cc2NC(=O)C2=COCCO2)c1 | 15.8% | i | -5.9% | -20.0% | 28.2µM*
CCC(c1nnnn1C1CCCC1)N1CCN(c2ccccc2F)CC1 (stereo unspecified) | 16.0% | i | 8.9% | 1.7% | i
Cc1cc(C(=O)Nc2nc(-c3ccccn3)cs2)ccc1[N+](=O)[O-] | -2.3% | i | ? | ? | i
C/C(=N\NC(N)=S)C1C2C3CC4C5CC(C42)C1C53 (stereo unspecified) | 3.1% | ? | 1.1% | 14.1µM* | i
Cc1oc2c(C)c3oc(=O)c(CC(=O)N4CCCCC4)c(C)c3cc2c1C | . | i | . | 16.2% | i
Cc1cccc(COC[C@H](CC(C)C)N2CCN(C(=O)c3ccc(C(C)(C)C)cc3)CCC2=O)c1 | . | i | -26.4% | 22.4µM* | ?
CCCCCCCCCCCCCCCC[n+]1ccc(C(N)=O)cc1 | -17.8% | i | -73.0% | -36.0% | 31.6µM*
O=[N+]([O-])c1ccc(-c2ccc(/C=N/O)o2)cc1 | 14.0% | i | 6.8% | ? | i
O=C(NCc1ccccc1F)c1ccc2c(c1)OCCO2 | -22.4% | ? | -26.1% | 14.1µM* | i
Cc1ccc(CNC(=O)c2sc3ncnc(N(C)C4CCCCC4)c3c2C)cc1 | . | i | . | ? | i
Cc1ccc(NC(=O)CCCN2C(=O)COc3ccc(C)cc32)c(Cl)c1 | . | i | . | 0.3% | i
Cc1ccc(OCCn2c(-c3ccc(Br)cc3)nc3ccccc3c2=O)cc1C | . | i | . | 0.0% | i
COc1ccc(-n2nnnc2SCC(=O)NCCc2ccccc2)cc1OC | 0.7% | i | -0.9% | -14.1% | i
COc1cccc(CNC(=O)c2cc(C3CC3)nc3c2cnn3C(C)C)c1 | 15.4% | i | 0.5%[1.84 µM] | 17.8µM* | ?
Cc1ccc(C)c(-c2nnc(NC(=O)COc3ccccc3)o2)c1 | ? | i | 11.2µM* | 14.1µM* | i
